Only some compounds are listed: those with a hit (about 2.7% of all), similar ones and a draw of the others.
GLP1R inv ag: qHTS of GLP-1 Receptor Inverse Agonists (Inhibition Mode) | HEK293 GLP-1R CRE-luciferase, luminescence, 24 h; GLP-1R form is constitutively active | Potency, µM (highest dose often 38.3 µM), for inactives: top-dose activity change, negative = inhibition, most hits filed as inhibitors | 410,000 compounds, 1.6% hits | AID 624417, 2012 | Glucagon-like peptide 1 receptor (Homo sapiens), P43220; also: % is scaled to controls: 0 for no effect and ±100 for the full control effect; nearly all actives have a fitted effect of over 55% in size
Target sequence (P43220 whole entry, looked up): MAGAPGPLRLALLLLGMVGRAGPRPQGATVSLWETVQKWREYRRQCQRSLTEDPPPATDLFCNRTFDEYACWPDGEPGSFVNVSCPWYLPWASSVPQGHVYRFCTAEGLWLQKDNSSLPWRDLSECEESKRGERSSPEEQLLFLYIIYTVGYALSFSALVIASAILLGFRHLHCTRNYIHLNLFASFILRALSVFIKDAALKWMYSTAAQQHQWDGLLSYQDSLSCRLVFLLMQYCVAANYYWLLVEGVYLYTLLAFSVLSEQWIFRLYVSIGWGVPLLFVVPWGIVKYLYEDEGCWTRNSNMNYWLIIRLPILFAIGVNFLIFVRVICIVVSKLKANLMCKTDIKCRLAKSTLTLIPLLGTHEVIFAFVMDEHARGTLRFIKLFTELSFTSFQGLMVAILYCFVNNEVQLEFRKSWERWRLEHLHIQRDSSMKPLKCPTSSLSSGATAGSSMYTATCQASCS
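qHTS in 1536-well format: reporter HEK293 cells expressing constitutive GLP-1R activity in DMEM + 10% Nu serum, 24 hr with compounds at 37 deg C, luminescence read after 12 min with detection reagent.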
Integrin act MD: qHTS for Activators of Integrin-Mediated Alleviation for Muscular Dystrophy | alpha7betagal myoblasts, beta-gal FDG fluorescence, 48 h | AID 624291, 2012 | Potency, µM (series often up to 38.3 µM), for inactives: at the top dose activation, most hits filed as activators | 350,000 compounds, 0.064% hits;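 also: 100% = response of the positive control SU9516; nearly all actives have a fitted effect of over 60% in size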
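Alpha7betagal+/- myoblasts (passage 13) were plated 16-24 hr, then exposed to compounds (1:260 dilution of DMSO stock) for 48 hours at 37C. After MPER lysis, β-galactosidase reporter activity was read as FDG fluorescence (ex 480/em 540) after 30 minutes.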
GLP1R cytotox: qHTS of GLP-1 Receptor Inverse Agonists: Cytotox Screen; HEK293 cAMP-luciferase reporter cells, luminescence, 24 h; Potency, µM (titrated, usually from 38.3 µM), inactives show at the top dose activity change, negative = inhibition, usual class: inhibitors; 410,000 compounds, 0.13% hits; AID 624418, 2012;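 also: loss of luciferase light is scored as toxicity; % is scaled to controls: 0 for no effect and ±100 for the full control effect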
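1536-well qHTS counterscreen of the MLSMR; 200 cells/uL, 12 h pre-incubation, 23 nL cpd, 24 h at 37 deg C 5% CO2, luciferase detection reagent, 12 min RT, luminescence. Inhibition = undesired.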
GLP1R ag: qHTS of GLP-1 Receptor Agonists. Glucagon-like peptide 1 receptor (Homo sapiens), P43220. HEK293 GLP-1R CRE-luciferase, luminescence, 4-6 h; cells express a hypersensitive GLP-1R form. Potency, µM (top dose mostly 45.6 µM), for inactives: at the top dose activation, usual class: activators. AID 624172, 2012. 380,000 compounds, 0.007% hits; also: % of control where 0% means no effect
BRCA1 expr act: qHTS Assay to Identify Small Molecule Activators of BRCA1 Expression; MCF7-BRCA1-FFLuc reporter, luminescence, 48 h; response scale: scaled: vehicle 0%, 10 µM genistein 100%; Potency, µM (top dose mostly 46.1 µM), inactives show top-dose activation, actives largely listed as activators; 380,000 compounds, 1.1% hits; AID 624202, 2012; also: nearly all actives have a fitted effect of over 80% in size
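MCF7-BRCA1-FFLuc, 2000 cells/well; 2 h attach, 37 °C/5% CO2; compound 48 h; luciferase substrate 15 min; luminescence end-point. Norm. to genistein 10 microM max activation and DMSO; concentration-response curves fitted.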
An asterisk follows results filed as active; ? = inconclusive; nt = not tested or not shown; [ ] = dose if it differs, or a comment. Calls follow the shape of the dose curve; as a rule, active = well fitted curve in the direction sought with a large enough effect; inconclusive = small, poorly fitted or top-dose-only effect, or another doubt; inactive = no such curve, though single readings can be large; an effect the other way counts as inactive or inconclusive. Potency is read from the fitted curve at half-maximal effect.

SMILES | GLP1R inv ag | Integrin act MD | GLP1R cytotox | GLP1R ag | BRCA1 expr act
CC(=O)NC1Sc2ccccc2N=C1c1ccccc1 (stereo not given) | 5% | -13% | -1% | 3% | 10µM*
CCN(CC)C(=O)c1cc(-c2ccc(Br)cc2)on1 | 0% | -14% | 2% | 13% | 7.9µM*
O=C(COc1ccccc1Cl)Nc1ccc(Cl)c(-c2nc3ccccc3o2)c1 | 11% | nt | -2% | nt | nt
COC(=O)[C@@H](C)NC(=O)c1ccc2oc(CCc3ccccc3)nc2c1 | 4% | 15% | -14% | 3% | 11µM*
COc1ccc(CN2c3c(Br)cccc3C(=O)CS2(=O)=O)cc1 | ? | -25% | 1% | 0% | -9%
Cc1ccc(-c2csc3ncnc(Sc4nnnn4-c4ccccc4)c23)cc1 | nt | nt | nt | nt | -51%
CCOC(=O)c1cnn(-c2ccc(Cl)cc2)c1C1CCN(C(=O)OC(C)(C)C)CC1 | 10µM* | 1% | 15% | -3% | -54%
CN(CC(=O)Nc1ccc(OC(F)(F)F)cc1)C(=O)Cc1cccs1 | 11µM* | -36% | -3% | 4% | -17%
Fc1ccc2nc(N3CCOCC3)sc2c1 | 26% | 1% | -6% | 12% | 11µM*
CC(C1CC1)N(Cc1ccccc1)C(=S)Nc1ccccc1 (stereo not given) | ? | -10% | -13% | 14% | -25%
CCCCN(CCCNC(=O)CN1N=C(c2ccc(C)cc2)CCC1=O)c1ccccc1 | 13µM* | nt | -5% | nt | nt
CCCc1cc(C(=O)Nc2ccc(C(=O)c3ccccc3)cc2)n(C)n1 | ? | -17% | 0% | 2% | -35%
Cc1ccc(Cl)cc1NC(=O)C1CCN(C(=O)c2cnn(-c3ccccc3)c2-n2cccc2)CC1 | ? | nt | -8% | nt | -24%
O=C(Cc1ccccc1)Nc1cccc(NC(=O)c2cccs2)c1 | 13µM* | -21% | 15% | 12% | -22%
COc1ccc(CCn2c(N)cc(=O)[nH]c2=S)cc1OC | 204% | 3% | -3% | 10µM* | -2%
COc1cccc2cc(C(=O)Nc3cc(C)cc(C)c3)/c(=N/NS(=O)(=O)c3ccccc3)oc12 | 20% | -28% | 3% | -4% | 10%
C/C(=N\NC(=O)c1cccs1)c1cccnc1 | 9%[7.66 µM] | 11% | 16%[7.66 µM] | 4% | ?
COc1ccccc1C(O)Cc1nc2ccccc2n1C (stereo not given) | -20% | 16% | -1% | -4% | 10µM*
O=S(=O)(c1ccc(Cl)c(NC(=S)N/N=C/c2c(F)cccc2F)c1)N1CCOCC1 | 2.5µM* | 3% | ? | 15% | -41%
CC1CCc2c(nc3sc4c(c3c2N)CCCC4)C1 (stereo not given) | 5.6µM* | -28% | ? | 22% | 2.8µM*
Cc1cccn2c3c(c(=O)nc12)C(c1ccc(F)cc1)CC(=O)N3 (stereo not given) | 1% | nt | 10% | nt | nt
Fc1ccc(Cc2nnc(-c3cccs3)o2)cc1 | 1% | -16% | 1% | 9% | 10µM*
COc1ccc(CCN2C(=O)N(c3ccc(C)cc3)C(=O)C2CC(=O)Nc2ccc(F)cc2)cc1 (stereo not given) | 7.9µM* | nt | -18% | -2% | -8%
O=C(CCc1nnc(CCCc2ccccc2)o1)NCCCC1CCCC1 | ? | -24% | -17% | 17% | 13µM*
COc1ccc(NC(=S)Nc2cc(C)ccn2)c(OC)c1 | -14% | 14% | -6% | 2% | 79%
SMILES | GLP1R inv ag | Integrin act MD | GLP1R cytotox | GLP1R ag | BRCA1 expr act
Cc1ccc(NC(=O)Nc2nnc(N3CCCCC3)s2)c(C)c1 | 5% | nt | -6% | nt | nt
NC(=O)C1CCN(C(=O)CCSc2ccc(Cl)cc2)CC1 | -17% | 0% | -11% | -1% | 19%
CN(C)S(=O)(=O)c1ccc2c(c1)N(CC(=O)N1CCN(c3ccc(F)cc3)CC1)CCS2 | 15% | nt | -3% | -6% | 0%
CCN(Cc1nc(-c2ccc(OC)cc2)oc1C)S(=O)(=O)c1ccc(Cl)cc1 | 15% | nt | 3% | nt | nt
S=Cc1ccc(/C=C/c2ccnc3ccccc23)cc1 | nt | nt | nt | nt | -10%
CCOC(=O)C1(CC2CCCCO2)CCN(Cc2nccn2-c2ccc(OC)cc2)CC1 (stereo not given) | -22% | 6% | ? | 23% | -11%
O=C(c1cnn2c1NC(c1ccco1)CC2C(F)(F)F)N1CCN(c2cccc(Cl)c2)CC1 (stereo not given) | 2.2µM* | -51% | ? | -11% | -82%
COc1ccc(C(=O)O/N=C(/c2cccs2)C(C)(C)C)cc1 | -28% | 20% | -5% | 4% | 17%
CCC(C(=O)OCC(=O)N1C(C)CCCC1C)c1ccccc1 (stereo not given) | 8.9µM* | 11% | 3% | 12% | 2%
COc1ccc(-c2cc([C@H]3[C@@H]4C=CCC[C@@]4(C)C(=O)N3Cc3ccccc3)ccc2F)cc1 | 10µM* | 4% | 4% | 6% | -21%
O=C(/C=C/c1ccc(C(F)(F)F)cc1)OC(C(=O)NC1CC1)c1ccccc1 (stereo not given) | nt | nt | nt | nt | -3%
Clc1ccc(/C=N/Nc2ncnc3ccccc23)cc1Cl | ? | 9% | 2.2µM* | -3% | -64%
Cc1cc(C)nc(-n2nc(C)cc2NC(=O)c2cccc(S(=O)(=O)N(C)C)c2)n1 | 0% | -2% | -9% | -4% | 4%
CC1CCCC(C)N1C(=O)c1cc(-c2cccs2)on1 (stereo not given) | ? | 2% | -26% | 26% | 16µM*
COc1cc(CNC(=O)c2ccc3nc(CCc4ccccc4)oc3c2)cc(OC)c1OC | 11µM* | nt | 2% | nt | nt
Cc1cc(C)cc(OC(=O)CCN2C(=O)c3ccccc3C2=O)c1 | 8% | 0% | 1% | 11% | 4%
Cn1c(C(=O)NCc2ccccn2)cc2c(=O)n3ccccc3nc21 | 0% | -21% | 77% | 1% | 5µM*
CCOC(=O)c1cc(-c2ccc(OC)cc2)n(CCC(=O)Nc2ccc(OC)cc2OC)c1C | ? | nt | -5% | nt | nt
CC(C)(C)OC(=O)N(Cc1ccccc1)Cc1ccccc1OCc1cccc(NC(=O)C2CCC2)c1 | ? | -15% | 7% | 13% | -31%
Cc1cc(Sc2nnc(N)s2)c2ccccc2n1 | ? | 14% | -29% | -5% | -58%
Cc1ccc(S(=O)(=O)N(CC(=O)Nc2cccnc2)c2cccc([N+](=O)[O-])c2)cc1 | ? | -8% | ? | 15% | -62%
Cc1ccc(C(=O)N2CCN(c3ccc(F)cc3)CC2)cc1NC(=O)c1nsc2ccccc12 | 10% | nt | 1% | nt | nt
CN(C)c1cccc(-c2nnc(SCC(=O)NCc3ccco3)n2C)c1 | nt | nt | nt | nt | 13%
CCC(=O)N1CCc2cc(Br)cc(S(=O)(=O)CCC(=O)NCCc3cccc(C)c3)c21 | -4% | nt | 1% | nt | nt
Cc1cc(C)cc(-n2ncc3c2CCCC3NC(=O)c2cc(C)oc2C)c1 (stereo not given) | 13µM* | -35% | -8% | 0% | -5%
